Assay results published in the supplement of paper PMC6411743.
± gives the standard deviation of the averaged measurements. The full data set covers some 6,200 targets. This sample favours those with the largest changes.

Sequence of UniProt Q96PZ0 (Q96PZ0 whole entry): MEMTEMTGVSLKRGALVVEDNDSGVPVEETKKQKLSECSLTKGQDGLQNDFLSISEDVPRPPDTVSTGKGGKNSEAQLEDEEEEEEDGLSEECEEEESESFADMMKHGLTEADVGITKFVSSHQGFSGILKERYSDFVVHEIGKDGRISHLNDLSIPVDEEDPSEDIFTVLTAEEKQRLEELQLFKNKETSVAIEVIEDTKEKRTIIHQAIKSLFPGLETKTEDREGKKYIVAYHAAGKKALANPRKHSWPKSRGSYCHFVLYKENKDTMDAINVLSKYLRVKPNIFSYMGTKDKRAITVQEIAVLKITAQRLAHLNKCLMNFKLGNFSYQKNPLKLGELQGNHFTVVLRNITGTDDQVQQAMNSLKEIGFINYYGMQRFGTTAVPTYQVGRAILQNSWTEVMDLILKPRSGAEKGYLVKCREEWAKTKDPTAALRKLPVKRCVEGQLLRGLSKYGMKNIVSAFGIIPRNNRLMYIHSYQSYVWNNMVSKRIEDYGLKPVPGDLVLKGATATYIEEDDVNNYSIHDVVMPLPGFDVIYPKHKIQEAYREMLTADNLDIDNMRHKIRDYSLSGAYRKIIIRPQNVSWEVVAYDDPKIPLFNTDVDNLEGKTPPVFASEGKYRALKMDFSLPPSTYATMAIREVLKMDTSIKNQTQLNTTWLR
Sequence of UniProt Q96K49 (Q96K49 whole entry): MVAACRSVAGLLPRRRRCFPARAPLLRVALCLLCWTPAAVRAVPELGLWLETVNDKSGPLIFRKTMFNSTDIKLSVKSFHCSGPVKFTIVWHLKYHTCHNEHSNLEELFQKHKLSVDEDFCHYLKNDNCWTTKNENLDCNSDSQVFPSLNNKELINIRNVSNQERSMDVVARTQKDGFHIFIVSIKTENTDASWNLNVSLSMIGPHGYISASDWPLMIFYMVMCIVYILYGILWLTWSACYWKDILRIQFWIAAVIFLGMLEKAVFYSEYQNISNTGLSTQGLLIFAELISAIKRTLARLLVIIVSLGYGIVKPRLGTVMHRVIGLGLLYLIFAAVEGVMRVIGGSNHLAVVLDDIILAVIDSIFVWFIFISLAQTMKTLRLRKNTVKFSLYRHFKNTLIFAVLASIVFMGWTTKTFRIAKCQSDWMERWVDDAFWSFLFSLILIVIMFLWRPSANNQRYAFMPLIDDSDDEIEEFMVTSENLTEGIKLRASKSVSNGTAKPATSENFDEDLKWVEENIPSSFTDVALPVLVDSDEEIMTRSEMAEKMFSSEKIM
Sequence of UniProt Q9UDR5 (Q9UDR5 whole entry): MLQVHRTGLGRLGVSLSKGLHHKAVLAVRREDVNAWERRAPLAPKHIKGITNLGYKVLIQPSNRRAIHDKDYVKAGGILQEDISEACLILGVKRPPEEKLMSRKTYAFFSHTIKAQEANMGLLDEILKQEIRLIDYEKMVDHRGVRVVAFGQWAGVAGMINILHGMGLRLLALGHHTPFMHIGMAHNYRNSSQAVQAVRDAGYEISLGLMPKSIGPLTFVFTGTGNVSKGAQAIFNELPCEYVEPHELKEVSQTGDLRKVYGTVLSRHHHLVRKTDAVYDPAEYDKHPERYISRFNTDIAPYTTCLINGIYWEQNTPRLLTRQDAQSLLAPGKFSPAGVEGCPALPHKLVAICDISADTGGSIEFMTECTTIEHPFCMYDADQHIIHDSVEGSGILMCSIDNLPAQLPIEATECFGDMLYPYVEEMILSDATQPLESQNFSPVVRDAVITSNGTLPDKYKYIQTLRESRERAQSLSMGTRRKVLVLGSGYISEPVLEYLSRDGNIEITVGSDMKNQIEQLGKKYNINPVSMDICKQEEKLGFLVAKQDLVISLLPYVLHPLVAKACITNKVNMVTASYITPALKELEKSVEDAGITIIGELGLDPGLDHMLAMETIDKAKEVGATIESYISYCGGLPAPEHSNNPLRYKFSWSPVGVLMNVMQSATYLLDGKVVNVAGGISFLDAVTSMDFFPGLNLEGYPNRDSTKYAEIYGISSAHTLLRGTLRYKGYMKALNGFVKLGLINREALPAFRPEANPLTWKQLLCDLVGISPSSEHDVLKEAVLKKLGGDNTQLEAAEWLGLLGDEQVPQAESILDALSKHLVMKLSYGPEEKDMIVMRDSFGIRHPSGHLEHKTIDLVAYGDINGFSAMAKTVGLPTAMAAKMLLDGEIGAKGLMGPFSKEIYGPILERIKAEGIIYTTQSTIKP
Sequence of UniProt Q96CN5 (Q96CN5 whole entry): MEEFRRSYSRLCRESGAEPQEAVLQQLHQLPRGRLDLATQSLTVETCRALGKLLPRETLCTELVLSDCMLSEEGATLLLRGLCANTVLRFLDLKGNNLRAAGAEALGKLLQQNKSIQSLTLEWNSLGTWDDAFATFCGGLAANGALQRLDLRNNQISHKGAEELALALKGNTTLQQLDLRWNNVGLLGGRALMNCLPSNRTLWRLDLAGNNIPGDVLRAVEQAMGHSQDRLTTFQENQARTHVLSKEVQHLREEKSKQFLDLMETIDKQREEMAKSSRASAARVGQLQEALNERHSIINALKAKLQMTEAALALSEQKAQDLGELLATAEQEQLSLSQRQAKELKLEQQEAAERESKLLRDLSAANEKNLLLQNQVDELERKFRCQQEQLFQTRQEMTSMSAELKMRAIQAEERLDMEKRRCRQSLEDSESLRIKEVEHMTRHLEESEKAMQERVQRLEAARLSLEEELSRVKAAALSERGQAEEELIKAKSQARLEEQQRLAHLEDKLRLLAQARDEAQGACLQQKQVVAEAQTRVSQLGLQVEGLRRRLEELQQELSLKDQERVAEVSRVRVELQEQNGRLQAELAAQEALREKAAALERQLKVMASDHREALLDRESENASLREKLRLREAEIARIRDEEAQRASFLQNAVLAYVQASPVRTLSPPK
Sequence of UniProt Q9BTC0 (Q9BTC0 whole entry): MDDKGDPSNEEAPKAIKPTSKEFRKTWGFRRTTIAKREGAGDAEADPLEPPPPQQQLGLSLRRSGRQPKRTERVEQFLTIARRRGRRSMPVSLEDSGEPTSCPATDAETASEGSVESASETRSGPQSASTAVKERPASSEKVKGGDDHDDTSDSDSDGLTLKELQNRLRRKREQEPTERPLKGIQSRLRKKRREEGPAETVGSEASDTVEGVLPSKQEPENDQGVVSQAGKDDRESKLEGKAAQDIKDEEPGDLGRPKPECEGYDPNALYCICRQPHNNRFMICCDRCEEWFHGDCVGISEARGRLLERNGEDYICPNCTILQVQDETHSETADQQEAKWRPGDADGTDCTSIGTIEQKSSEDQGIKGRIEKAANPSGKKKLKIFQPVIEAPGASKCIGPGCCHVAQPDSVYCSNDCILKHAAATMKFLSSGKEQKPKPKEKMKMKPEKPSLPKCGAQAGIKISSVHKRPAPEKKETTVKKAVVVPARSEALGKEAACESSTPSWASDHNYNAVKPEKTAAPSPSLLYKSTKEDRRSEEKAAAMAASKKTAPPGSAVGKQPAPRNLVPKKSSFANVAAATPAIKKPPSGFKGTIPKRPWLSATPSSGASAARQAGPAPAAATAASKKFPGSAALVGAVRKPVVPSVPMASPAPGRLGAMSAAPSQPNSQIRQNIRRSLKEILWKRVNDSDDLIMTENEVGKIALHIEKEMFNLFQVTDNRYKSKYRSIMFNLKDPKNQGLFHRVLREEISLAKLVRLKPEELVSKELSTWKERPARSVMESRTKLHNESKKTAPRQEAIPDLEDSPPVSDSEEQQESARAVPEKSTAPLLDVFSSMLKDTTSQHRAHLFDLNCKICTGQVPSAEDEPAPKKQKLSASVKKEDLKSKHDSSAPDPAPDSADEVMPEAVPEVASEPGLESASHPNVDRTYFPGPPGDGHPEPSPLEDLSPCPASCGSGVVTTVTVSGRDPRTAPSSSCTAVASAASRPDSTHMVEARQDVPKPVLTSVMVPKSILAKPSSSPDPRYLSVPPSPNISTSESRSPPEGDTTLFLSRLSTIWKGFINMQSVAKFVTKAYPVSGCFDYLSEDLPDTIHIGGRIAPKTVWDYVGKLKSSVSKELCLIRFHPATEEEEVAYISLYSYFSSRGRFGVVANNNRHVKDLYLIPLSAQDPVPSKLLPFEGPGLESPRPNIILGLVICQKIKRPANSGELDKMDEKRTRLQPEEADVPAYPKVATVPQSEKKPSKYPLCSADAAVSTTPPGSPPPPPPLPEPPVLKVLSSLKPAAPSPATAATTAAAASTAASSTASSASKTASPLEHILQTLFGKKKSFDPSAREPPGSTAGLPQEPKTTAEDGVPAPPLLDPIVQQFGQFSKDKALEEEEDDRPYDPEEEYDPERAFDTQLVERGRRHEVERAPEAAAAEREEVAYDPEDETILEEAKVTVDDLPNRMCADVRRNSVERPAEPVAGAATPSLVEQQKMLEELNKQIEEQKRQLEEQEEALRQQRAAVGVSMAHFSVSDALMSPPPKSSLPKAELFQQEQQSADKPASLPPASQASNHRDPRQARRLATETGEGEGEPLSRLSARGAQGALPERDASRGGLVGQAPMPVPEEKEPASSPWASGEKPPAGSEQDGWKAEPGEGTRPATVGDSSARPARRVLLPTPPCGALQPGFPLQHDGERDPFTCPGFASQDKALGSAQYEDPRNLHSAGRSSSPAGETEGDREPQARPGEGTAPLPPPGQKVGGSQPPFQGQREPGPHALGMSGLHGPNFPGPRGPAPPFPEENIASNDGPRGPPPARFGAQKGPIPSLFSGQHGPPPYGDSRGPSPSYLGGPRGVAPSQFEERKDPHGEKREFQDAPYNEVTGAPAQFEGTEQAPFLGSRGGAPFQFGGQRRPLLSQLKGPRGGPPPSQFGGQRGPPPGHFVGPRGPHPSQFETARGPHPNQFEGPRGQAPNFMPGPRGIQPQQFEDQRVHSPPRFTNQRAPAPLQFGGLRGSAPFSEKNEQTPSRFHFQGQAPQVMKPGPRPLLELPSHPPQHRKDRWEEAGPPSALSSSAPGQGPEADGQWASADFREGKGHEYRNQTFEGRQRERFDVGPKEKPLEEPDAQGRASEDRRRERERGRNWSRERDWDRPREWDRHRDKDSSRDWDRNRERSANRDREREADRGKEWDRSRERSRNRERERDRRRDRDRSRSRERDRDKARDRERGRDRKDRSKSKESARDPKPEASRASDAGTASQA

These targets were tested with Nc1ncnc2c1ncn2[C@@H]1O[C@H](COP(=O)(O)OP(=O)(O)NP(=O)(O)O)[C@@H](O)[C@H]1O [adenylyl imidodiphosphate] (assay: NP40-soluble protein abundance relative to vehicle (solubility fold change) (ratio); higher = more soluble protein in presence of AMP-PNP). Details: concentration: 1mM.
Procedure, shortened: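 Each value is a fold change relative to the detergent-processed vehicle, calculated per replicate from vsn-normalised intensities. Jurkat crude lysate received eight concentrations (0.1 to 10 mM) for 10 min at room temperature and 3 min at 37 °C, then was solubilised in 0.8% NP40 with benzonase (60 min, 4 °C). The ultracentrifuged supernatant was TMT-labelled and run by LC-MS/MS in three independent experiments.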
With UniProt Q9Y2Y0|Q9Y2Y0-2 the NP40-soluble protein abundance was 0.982 ± 0.014. With UniProt Q9Y320|Q9Y320-2 the NP40-soluble protein abundance was 0.936 ± 0.038. Target ZNF512B (UniProt Q96KM6) has an NP40-soluble protein abundance of 1.01 ± 0.017. UniProt Q96P48|Q96P48-3 showed an NP40-soluble protein abundance of 0.968 ± 0.022. Work on UniProt Q9Y639|Q9Y639-1 yielded an NP40-soluble protein abundance of 1.01 ± 0.056. UniProt Q9NPB8|H0Y565 showed an NP40-soluble protein abundance of 1.01 ± 0.017. MRPL9 (UniProt Q9BYD2) gave an NP40-soluble protein abundance of 1.04 ± 0.13. UniProt Q96RG2|Q96RG2-2 was tested, and the NP40-soluble protein abundance was 0.9919 ± 0.0087. WDR12 (UniProt Q9GZL7) was tested, and the NP40-soluble protein abundance was 0.997 ± 0.017. For UniProt Q9NYU2|Q9NYU2-2, the NP40-soluble protein abundance was 0.9826 ± 0.0098. In the case of PUS7 (UniProt Q96PZ0), the NP40-soluble protein abundance is reported as 1.03 ± 0.035. UniProt Q9HCJ0|Q9HCJ0-2 was tested, and the NP40-soluble protein abundance was 1.043 ± 0.0013. For NCOA5 (UniProt Q9HCD5), the NP40-soluble protein abundance was 1.09 ± 0.062. TPX2 (UniProt Q9ULW0) was tested, and the NP40-soluble protein abundance was 1.09 ± 0.013. With UniProt Q99571|Q99571-2|F6SFZ6 the NP40-soluble protein abundance was 0.986 ± 0.019. Target UniProt Q9H668 has an NP40-soluble protein abundance of 0.991 ± 0.028. With THRAP3 (UniProt Q9Y2W1) the NP40-soluble protein abundance was 1.11 ± 0.014. MRPL53 (UniProt Q96EL3) gave an NP40-soluble protein abundance of 0.987 ± 0.06. “UniProt Q96RL7|Q96RL7-2|Q96RL7-3|Q96RL7-4” was tested, and the NP40-soluble protein abundance was 0.982 ± 0.039. For UniProt Q96K49|Q96K49-2, the NP40-soluble protein abundance was 0.99 ± 0.013. Work on DIDO1 (UniProt Q9BTC0) yielded an NP40-soluble protein abundance of 1.1 ± 0.035. For SMARCD1 (UniProt Q96GM5), the NP40-soluble protein abundance was 1.01 ± 0.085. PUS3 (UniProt Q9BZE2) showed an NP40-soluble protein abundance of 1.01 ± 0.013. For UniProt Q9NVM9, the NP40-soluble protein abundance was 1.03 ± 0.027. UniProt Q9Y5Y5|Q9Y5Y5-2 was tested, and the NP40-soluble protein abundance was 0.967 ± 0.051. Target LRRC45 (UniProt Q96CN5) has an NP40-soluble protein abundance of 0.977 ± 0.065. In the case of CPSF2 (UniProt Q9P2I0), the NP40-soluble protein abundance is reported as 1.01 ± 0.016. UniProt Q9NSG2|Q9NSG2-2|Q9NSG2-3 gave an NP40-soluble protein abundance of 0.991 ± 0.028. With UniProt Q9BQ39|A0A087WVC1 the NP40-soluble protein abundance was 1.22 ± 0.068. For UniProt Q9UM21, the NP40-soluble protein abundance was 1.02 ± 0.058. For AASS (UniProt Q9UDR5), the NP40-soluble protein abundance was 0.9781 ± 0.0043. With NIPSNAP1 (UniProt Q9BPW8) the NP40-soluble protein abundance was 0.94 ± 0.05. In the case of UniProt Q9UBK8|Q9UBK8-2, the NP40-soluble protein abundance is reported as 0.928 ± 0.02. Target UTP11 (UniProt Q9Y3A2) has an NP40-soluble protein abundance of 1.02 ± 0.026. C9orf78 (UniProt Q9NZ63) showed an NP40-soluble protein abundance of 0.999 ± 0.047. OSTC (UniProt Q9NRP0) gave an NP40-soluble protein abundance of 1.02 ± 0.038. In the case of UniProt Q9Y462|Q9Y462-3, the NP40-soluble protein abundance is reported as 1 ± 0.032.

Same assay, conditions: concentration: 2mM
Target UniProt Q9Y2Y0|Q9Y2Y0-2 has an NP40-soluble protein abundance of 0.972 ± 0.026. For UniProt Q9Y320|Q9Y320-2, the NP40-soluble protein abundance was 0.89 ± 0.056. ZNF512B (UniProt Q96KM6) gave an NP40-soluble protein abundance of 1.09 ± 0.06. UniProt Q96P48|Q96P48-3 was tested, and the NP40-soluble protein abundance was 0.896 ± 0.14. UniProt Q9Y639|Q9Y639-1 was tested, and the NP40-soluble protein abundance was 1.05 ± 0.055. UniProt Q9NPB8|H0Y565 was tested, and the NP40-soluble protein abundance was 1.05 ± 0.034. MRPL9 (UniProt Q9BYD2) gave an NP40-soluble protein abundance of 0.967 ± 0.13. Work on UniProt Q96RG2|Q96RG2-2 yielded an NP40-soluble protein abundance of 0.997 ± 0.048. Work on WDR12 (UniProt Q9GZL7) yielded an NP40-soluble protein abundance of 0.928 ± 0.082. Work on UniProt Q9NYU2|Q9NYU2-2 yielded an NP40-soluble protein abundance of 0.9 ± 0.12. PUS7 (UniProt Q96PZ0) gave an NP40-soluble protein abundance of 1.002 ± 0.0077. UniProt Q9HCJ0|Q9HCJ0-2 was tested, and the NP40-soluble protein abundance was 1.033 ± 0.0035. In the case of NCOA5 (UniProt Q9HCD5), the NP40-soluble protein abundance is reported as 1.18 ± 0.039. TPX2 (UniProt Q9ULW0) was tested, and the NP40-soluble protein abundance was 1.2 ± 0.077. UniProt Q99571|Q99571-2|F6SFZ6 gave an NP40-soluble protein abundance of 0.959 ± 0.019. UniProt Q9H668 was tested, and the NP40-soluble protein abundance was 0.97 ± 0.028. In the case of THRAP3 (UniProt Q9Y2W1), the NP40-soluble protein abundance is reported as 1.23 ± 0.1. Work on MRPL53 (UniProt Q96EL3) yielded an NP40-soluble protein abundance of 1.01 ± 0.023. “UniProt Q96RL7|Q96RL7-2|Q96RL7-3|Q96RL7-4” gave an NP40-soluble protein abundance of 0.918 ± 0.098. In the case of UniProt Q96K49|Q96K49-2, the NP40-soluble protein abundance is reported as 1.01 ± 0.027. DIDO1 (UniProt Q9BTC0) showed an NP40-soluble protein abundance of 1.18 ± 0.093. Work on SMARCD1 (UniProt Q96GM5) yielded an NP40-soluble protein abundance of 0.97 ± 0.12. Target PUS3 (UniProt Q9BZE2) has an NP40-soluble protein abundance of 0.997 ± 0.0053. Work on UniProt Q9NVM9 yielded an NP40-soluble protein abundance of 1.02 ± 0.04. In the case of UniProt Q9Y5Y5|Q9Y5Y5-2, the NP40-soluble protein abundance is reported as 0.97 ± 0.05. LRRC45 (UniProt Q96CN5) gave an NP40-soluble protein abundance of 0.919 ± 0.029. CPSF2 (UniProt Q9P2I0) gave an NP40-soluble protein abundance of 1 ± 0.053. UniProt Q9NSG2|Q9NSG2-2|Q9NSG2-3 showed an NP40-soluble protein abundance of 0.991 ± 0.015. UniProt Q9BQ39|A0A087WVC1 was tested, and the NP40-soluble protein abundance was 1.27 ± 0.062. With UniProt Q9UM21 the NP40-soluble protein abundance was 0.987 ± 0.034. For AASS (UniProt Q9UDR5), the NP40-soluble protein abundance was 0.935 ± 0.098. NIPSNAP1 (UniProt Q9BPW8) gave an NP40-soluble protein abundance of 0.873 ± 0.075. With UniProt Q9UBK8|Q9UBK8-2 the NP40-soluble protein abundance was 0.881 ± 0.038. UTP11 (UniProt Q9Y3A2) showed an NP40-soluble protein abundance of 1.04 ± 0.037. C9orf78 (UniProt Q9NZ63) showed an NP40-soluble protein abundance of 1.03 ± 0.038. For OSTC (UniProt Q9NRP0), the NP40-soluble protein abundance was 1.02 ± 0.025. Work on UniProt Q9Y462|Q9Y462-3 yielded an NP40-soluble protein abundance of 1.02 ± 0.037.

Same assay, conditions: concentration: 4mM
In the case of UniProt Q9Y2Y0|Q9Y2Y0-2, the NP40-soluble protein abundance is reported as 0.989 ± 0.036. UniProt Q9Y320|Q9Y320-2 showed an NP40-soluble protein abundance of 0.918 ± 0.036. In the case of ZNF512B (UniProt Q96KM6), the NP40-soluble protein abundance is reported as 1.1 ± 0.061. Target UniProt Q96P48|Q96P48-3 has an NP40-soluble protein abundance of 0.983 ± 0.07. UniProt Q9Y639|Q9Y639-1 was tested, and the NP40-soluble protein abundance was 1.01 ± 0.056. UniProt Q9NPB8|H0Y565 was tested, and the NP40-soluble protein abundance was 1.02 ± 0.015. With MRPL9 (UniProt Q9BYD2) the NP40-soluble protein abundance was 1.03 ± 0.075. UniProt Q96RG2|Q96RG2-2 showed an NP40-soluble protein abundance of 1.02 ± 0.011. WDR12 (UniProt Q9GZL7) was tested, and the NP40-soluble protein abundance was 0.979 ± 0.011. UniProt Q9NYU2|Q9NYU2-2 was tested, and the NP40-soluble protein abundance was 0.955 ± 0.034. Work on PUS7 (UniProt Q96PZ0) yielded an NP40-soluble protein abundance of 1.04 ± 0.019. UniProt Q9HCJ0|Q9HCJ0-2 gave an NP40-soluble protein abundance of 1.01 ± 0.013. In the case of NCOA5 (UniProt Q9HCD5), the NP40-soluble protein abundance is reported as 1.37 ± 0.081. Target TPX2 (UniProt Q9ULW0) has an NP40-soluble protein abundance of 1.23 ± 0.066. In the case of UniProt Q99571|Q99571-2|F6SFZ6, the NP40-soluble protein abundance is reported as 0.971 ± 0.019. UniProt Q9H668 gave an NP40-soluble protein abundance of 0.985 ± 0.027. For THRAP3 (UniProt Q9Y2W1), the NP40-soluble protein abundance was 1.2 ± 0.034. Work on MRPL53 (UniProt Q96EL3) yielded an NP40-soluble protein abundance of 0.986 ± 0.061. “UniProt Q96RL7|Q96RL7-2|Q96RL7-3|Q96RL7-4” showed an NP40-soluble protein abundance of 0.969 ± 0.012. UniProt Q96K49|Q96K49-2 was tested, and the NP40-soluble protein abundance was 0.984 ± 0.026. DIDO1 (UniProt Q9BTC0) was tested, and the NP40-soluble protein abundance was 1.23 ± 0.043. Work on SMARCD1 (UniProt Q96GM5) yielded an NP40-soluble protein abundance of 1.03 ± 0.11. PUS3 (UniProt Q9BZE2) showed an NP40-soluble protein abundance of 1 ± 0.026. UniProt Q9NVM9 was tested, and the NP40-soluble protein abundance was 1.05 ± 0.033. UniProt Q9Y5Y5|Q9Y5Y5-2 was tested, and the NP40-soluble protein abundance was 0.9611 ± 0.0026. LRRC45 (UniProt Q96CN5) showed an NP40-soluble protein abundance of 0.969 ± 0.022. CPSF2 (UniProt Q9P2I0) was tested, and the NP40-soluble protein abundance was 1.03 ± 0.027. With UniProt Q9NSG2|Q9NSG2-2|Q9NSG2-3 the NP40-soluble protein abundance was 0.993 ± 0.011. Target UniProt Q9BQ39|A0A087WVC1 has an NP40-soluble protein abundance of 1.35 ± 0.023. UniProt Q9UM21 was tested, and the NP40-soluble protein abundance was 0.981 ± 0.023. AASS (UniProt Q9UDR5) gave an NP40-soluble protein abundance of 0.969 ± 0.035. NIPSNAP1 (UniProt Q9BPW8) was tested, and the NP40-soluble protein abundance was 0.943 ± 0.028. UniProt Q9UBK8|Q9UBK8-2 showed an NP40-soluble protein abundance of 0.916 ± 0.041. With UTP11 (UniProt Q9Y3A2) the NP40-soluble protein abundance was 1.03 ± 0.025. C9orf78 (UniProt Q9NZ63) was tested, and the NP40-soluble protein abundance was 0.982 ± 0.055. Target OSTC (UniProt Q9NRP0) has an NP40-soluble protein abundance of 1.03 ± 0.049. In the case of UniProt Q9Y462|Q9Y462-3, the NP40-soluble protein abundance is reported as 1.012 ± 0.0034.
